# Screens deposited in PubChem by several laboratories.
# HIF-2a block = inhibitors of HIF-2a | 786-0 RCC cells HIF-2a reporter, luciferase luminescence, overnight | 0.72% of 360,000 active | inhibition, % at 18.8 µM;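 active = inhibition of the luminescence signal of 40% or more relative to plate controls, in a single-dose primary screen at 18.75 µM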
# CHOP inh = blocks CHOP induction under ER stress; 3.8% of 220,000 active; CHO-K1 CHOP-promoter luciferase, tunicamycin-induced, 15-18 h; AID 2732; inhibition, % at 10 µM;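 active = compounds that reduced the stress-induced luciferase reporter signal by more than about 70% of percent inhibition, limit read from the data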
# Peg3 prom inh = inhibitors of Peg3 promoter; HeLa PEG-Prom luciferase reporter, luminescence, overnight; 1.7% of 360,000 active; inhibition, % at 20 µM;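 active = inhibition of at least 50% at 20 µM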
# CF NFkB block = cystic fibrosis NF-kB activation inhibition. KKLEB NF-kB-GFP reporter, PAF-induced, GFP fluorescence overnight. inhibition, % at 5 µM. 0.86% of 360,000 active. AID 588850;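 active = at least 50% inhibition at 5 µM, scaled per plate between neutral and stimulator controls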;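 note: PAF is a Pseudomonas aeruginosa culture filtrate used as stimulus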
# MITF TRPM1 inh = MITF TRPM1 promoter inhibition in SK-MEL-5 cells | inhibition, % at 12.5 µM | SK-MEL-5 TRPM1 promoter luciferase, 24 h | 0.83% of 330,000 active;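 active = mean inhibition across replicates of 60% or more, whatever share of single replicates reaches that level; inconclusive = some that reach 60%, reason not given; inactive = mean inhibition across replicates below 60%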
# KKLEB cytotox = counter-screen for CF NF-kB inhibitors: cytotoxicity. KKLEB CF airway cells viability, ATPlite luminescence, overnight; stronger effect = lower value; cells stimulated with P. aeruginosa culture filtrate. activity change (cytotoxicity), % at 5 µM. 0.36% of 360,000 active. AID 602141;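 active = corrected activity change at or below -50% at 5 µM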
# Mdm2-MdmX confirm = Mdm2/MdmX (human) interaction inhibition, confirmed; shares compounds with HIF-2a block; 99% of 740 active; AID 504601; SaOS-2 split-luciferase Mdm2/MdmX complementation, luminescence; inhibition, % at 8 µM;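 active = mean inhibition of the luminescence signal across two replicates at or above 26 percent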
# Target sequence (O15151 whole entry, looked up): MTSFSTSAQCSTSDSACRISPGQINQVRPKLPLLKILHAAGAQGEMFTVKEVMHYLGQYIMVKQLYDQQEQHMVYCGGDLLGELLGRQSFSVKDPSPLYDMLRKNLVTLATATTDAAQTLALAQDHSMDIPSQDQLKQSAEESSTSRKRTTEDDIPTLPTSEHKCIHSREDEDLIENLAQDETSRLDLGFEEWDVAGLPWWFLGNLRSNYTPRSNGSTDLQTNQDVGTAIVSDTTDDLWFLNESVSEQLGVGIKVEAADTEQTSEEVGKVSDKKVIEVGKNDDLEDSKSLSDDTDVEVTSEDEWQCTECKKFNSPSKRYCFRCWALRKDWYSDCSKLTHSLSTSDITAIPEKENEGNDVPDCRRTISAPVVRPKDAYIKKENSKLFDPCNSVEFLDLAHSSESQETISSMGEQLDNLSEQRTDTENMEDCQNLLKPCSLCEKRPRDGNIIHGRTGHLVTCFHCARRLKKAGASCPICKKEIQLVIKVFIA
# Target sequence (Q00987 whole entry, looked up): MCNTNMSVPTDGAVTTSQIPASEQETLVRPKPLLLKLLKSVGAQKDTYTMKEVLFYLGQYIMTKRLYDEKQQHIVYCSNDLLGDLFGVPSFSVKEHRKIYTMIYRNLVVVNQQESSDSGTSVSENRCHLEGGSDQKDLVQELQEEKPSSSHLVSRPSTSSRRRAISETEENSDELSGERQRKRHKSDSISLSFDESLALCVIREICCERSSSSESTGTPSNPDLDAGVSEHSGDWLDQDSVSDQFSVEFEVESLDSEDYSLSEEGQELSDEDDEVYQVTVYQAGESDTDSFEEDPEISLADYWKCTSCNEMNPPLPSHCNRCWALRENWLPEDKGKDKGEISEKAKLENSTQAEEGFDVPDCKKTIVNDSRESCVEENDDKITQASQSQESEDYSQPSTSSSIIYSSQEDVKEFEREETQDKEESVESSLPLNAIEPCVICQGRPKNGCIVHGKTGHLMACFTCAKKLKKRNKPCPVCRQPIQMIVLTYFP
# HIF-2a conf = confirmation of HIF-2a inhibitors. shares compounds with HIF-2a block. 786-0 RCC cells, HIF-2a luciferase reporter luminescence, overnight. inhibition, % at 18.8 µM. 56% of 1,800 active. AID 651580;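 active = mean inhibition across four replicates of at least 40 percent at the single tested concentration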
# HIF-1a cs = counter-screen for HIF-2a inhibitors: HIF-1a inhibition in MiaPaCa-2 cells; shares compounds with HIF-2a block; inhibition, % at 18.8 µM; AID 651589; MiaPaCa-2 HIF-1a luciferase reporter, desferoxamine, overnight; 72% of 1,800 active;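 active = mean inhibition of the reporter signal across four replicates at the single tested dose of 50% or more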
# Hits are given with their value; - = inactive; ? = inconclusive; . = no result given. Rows were chosen to be rich in hits. Some 4.3% of all compounds tested hit in one or more screens of this group.
SMILES,HIF-2a block,CHOP inh,Peg3 prom inh,CF NFkB block,MITF TRPM1 inh,KKLEB cytotox,HIF-2a conf,HIF-1a cs,others
NCC1OC(O[C@@H]2[C@H](O)C(OC3C(O)C(N)CC(N)C3OC3OC(CO)C(O)C(O)C3N)O[C@@H]2CO)C(N)C(O)C1O (stereo not given in full),.,-,.,.,.,.,.,.,
CC(=O)n1cc(N(C(=O)CCl)c2ccccc2)c2ccccc21,84,107,-,90,66,-95,95,106,Mdm2-MdmX confirm=103
COc1cc(CC(=O)OCC(=O)N(C)C2CCCCC2)cc(OC)c1OC,-,.,-,-,.,-,.,.,
Cc1cccc(-n2c(O)c(C=Nc3ccc(O)cc3)c3ccccc3c2=O)n1,-,-,-,-,-,-,.,.,
Cc1cc(/C=N/NC(N)=S)c(C)n1-c1ccc(Cl)c(Cl)c1,-,-,-,-,-,-,.,.,
O=C(O)c1cccc(CSc2nnc(COc3ccccc3)o2)c1,73,-,-,-,-,-,73,-,
NNC(=O)COc1ccc(-c2nccc(-c3ccc(F)cc3)n2)cc1,68,.,-,-,-,-,79,52,
Oc1ccc(C[C@H]2CN([C@@H](Cc3ccccc3)CN3CCC[C@@H]3CN3C(=S)NC[C@@H]3Cc3ccccc3)C(=S)N2CC2CCCCC2)cc1,-,.,-,-,.,-,.,.,
Cc1ccc(C(=O)c2sc(Nc3ccccc3)c(C#N)c2N)cc1,-,-,-,-,-,-,.,.,
Cc1c(NC(=O)C(C)OC(=O)/C=C/c2ccc(OC(F)F)cc2)c(=O)n(-c2ccccc2)n1C (stereo not given),-,.,-,-,-,-,.,.,
CC(C)NC(=O)c1ccc(CN2CCc3ccccc3C2)cc1,-,.,-,-,-,-,.,.,
CCOC(=O)Cn1cc(/C=C/[N+](=O)[O-])c2ccccc21,77,-,-,-,-,-,60,-,
COc1ccc(C(=O)N/C(=C\c2ccc3c(c2)OCO3)C(=O)N2CCOCC2)cc1,-,.,-,-,-,-,.,.,
CCCC[C@H](CN[C@@H](CNC)[C@H](C)CC)NCCC12CCC(CC1)C2,-,.,102.2,-,93.5,-,.,.,Mdm2-MdmX confirm=102.7
Cc1nc2ccc(NC(=O)c3nn(CC(C)C)c(=O)c4ccccc34)cc2s1,-,-,-,-,-,-,.,.,Mdm2-MdmX confirm=93
CC(C)(C)NC(=O)C(c1ccc(C#N)cc1)n1c(=O)c(-c2cc3ccccc3[nH]2)nc2ccccc21 (stereo not given),-,.,.,.,.,.,.,.,
O=C(C[C@H]1CC[C@H]2[C@@H](COC[C@@H](O)CN2S(=O)(=O)c2ccccc2)O1)N[C@@H]1CCN(Cc2ccccc2)C1,-,.,.,.,.,.,.,.,
Cc1ccc(OCC(=O)c2cc(C)n(Cc3cccs3)c2C)c([N+](=O)[O-])n1,58,-,-,-,-,-,72,95,
CC(C)n1c(/C=C/[C@H](O)C[C@H](O)CC(=O)O)c(-c2ccc(F)cc2)c2ccccc21,45,.,-,-,-,-,-,-,
CC1Cc2ccccc2N1C(=O)COC(=O)c1ccc(Cl)c(S(=O)(=O)N2CCOCC2)c1 (stereo not given),-,.,-,-,-,-,.,.,
CC(C)(C)NC(=O)CSc1nc(O)cc(=O)[nH]1,41,-,-,-,-,-,-,-,
CCOc1cc(/C=N/Nc2cccc(C(=O)O)c2)ccc1OC(=O)c1ccccc1,87,92,65,-,91,-,90,-,
CCc1nc2ccc(C(=O)Nc3cc(-c4ccccc4)ccc3OC)cn2c1N(CCN(C)C)CC1CC1,82,.,98,-,.,-,-,101,
Cn1c(/C=C/c2ccc(Br)cc2)c([N+](=O)[O-])c(=O)n(C)c1=O,92.0,.,61.6,-,-,-,55.3,96.1,
Cc1ccoc1C(=O)Nc1ccc(CC(=O)O)cc1,88,73,-,-,-,-,94,51,
SMILES,HIF-2a block,CHOP inh,Peg3 prom inh,CF NFkB block,MITF TRPM1 inh,KKLEB cytotox,HIF-2a conf,HIF-1a cs,others
COc1ccc(NC(=O)/C(C#N)=C/c2c(C)nn(-c3ccc(F)cc3)c2Cl)cc1OC,43,-,-,-,-,-,-,54,
O=C(Nc1cc(C(F)(F)F)cc(C(F)(F)F)c1)[C@H]1O[C@@H](n2ccc(=O)[nH]c2=O)[C@H](O)[C@@H]1O,-,.,-,-,.,-,.,.,
CCOC(=O)N1CCN(S(=O)(=O)/C=C/c2ccccc2)CC1,-,-,-,-,-,-,.,.,
COc1ccc(OC)c(NC(=O)Nc2nnc([C@@H]3O[C@H](CO)[C@@H](O)[C@H]3O)s2)c1,-,.,-,-,.,-,.,.,
O=C(CSc1nnc(Cc2cccs2)n1Cc1ccco1)Nc1cccc(Cl)c1,-,-,-,-,-,-,.,.,
Cc1ccc(C(=O)N/C(=C\c2ccc(-c3ccccc3[N+](=O)[O-])o2)C(=O)NCCCN2CCOCC2)cc1,-,.,-,-,-,-,.,.,
O=C(O)COc1ccc(-c2nccc(-c3ccccn3)n2)cc1,87,-,-,-,-,-,90,59,
C=CS(=O)(=O)N(Cc1ccccc1Br)[C@H](CO)Cc1ccccc1,44,.,84,-,-,-,-,70,
CC[C@@]1(C(=O)OC)N[C@H](CN(C)S(=O)(=O)c2ccc(-c3ccccc3)cc2)[C@@H]2C(=O)N(Cc3ccccc3)C(=O)[C@@H]21,-,.,-,-,-,-,.,.,Mdm2-MdmX confirm=90
COc1cccc(CN(C)C(=O)c2cccc(NC(=O)CC3SC(N4CCCCC4)=NC3=O)c2)c1OC (stereo not given),-,.,-,-,-,-,.,.,
O=C1CC(=O)Nc2cc(S(=O)(=O)N3CCN(c4ccc([N+](=O)[O-])cc4)CC3)ccc2N1,-,.,-,-,-,-,.,.,
COc1cccc(NC(=O)N(C)C[C@H]2Oc3cc(C#Cc4ccncc4)ccc3S(=O)(=O)N([C@H](C)CO)C[C@H]2C)c1,43,.,-,-,.,-,-,-,
CN(C)S(=O)(=O)c1ccc(Cl)c(C(=O)NC2CCCCCCC2)c1,-,.,-,-,-,-,.,.,
O=C(Cc1n[nH]c(=O)[nH]c1=O)N/N=C/c1c(O)ccc2ccccc12,-,-,-,-,-,-,.,.,
COc1ccc(-c2nc3ccccc3c(=O)n2N)cc1,-,-,-,-,-,-,.,.,
CC(c1ccco1)N(C(=O)c1ccc(F)cc1)c1ccccn1 (stereo not given),-,-,-,-,-,-,.,.,
COc1ccc(CCCc2nnc(SCC(=O)N/N=C\c3ccc(O)c(OC)c3)o2)cc1C,-,-,-,-,-,-,.,.,
Cc1ccc(NC(=O)c2nc(S(=O)(=O)Cc3ccccc3)ncc2Cl)cc1,95,.,100,92,95,-100,98,96,Mdm2-MdmX confirm=102
CCOc1cc(CNc2ccc3c(c2)OCCO3)cc(Br)c1OC,45,-,-,-,62,-,67,98,
